Inconclusive results are not listed. Where a call stands in place of a potency, no number is given. Activity calls are given as the source filed them. The call rests on the fitted dose curve; in most records, active means well fitted curve in the direction sought with a large enough effect; inconclusive means small, poorly fitted or top-dose-only effect, or another doubt; inactive means no such curve, though single readings can be large; an effect the other way counts as inactive or inconclusive.
System: not listed separately
Assay: Confirmatory screen GU Rhodamine qHTS for Zika virus inhibitors qHTS (AID 1347157); further: nearly all actives have a fitted effect of over 70% in size
Conditions: purified enzyme assay, Rhodamine110 substrate fluorescence, 15 min; series mostly up to 65.2 µM
In short: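 Percent inhibition derives from the 15-min fluorescence change (ex 480, em 540 nm), normalized to no-enzyme and no-inhibitor wells. Reactions contained 25 nM NS2B-NS3 complex and 1.5 microM substrate in 10 mM Tris-HCl pH 8.0.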
Potency means the concentration at half of the fitted maximal effect.

Question: For `CC1(C)CCC(CN2CCN(c3ccc(C(=O)NS(=O)(=O)c4ccc(NCC5CCOCC5)c([N+](=O)[O-])c4)c(Oc4cnc5[nH]ccc5c4)c3)CC2)=C(c2ccc(Cl)cc2)C1`, which Potency is on record?
Answer: Its Potency is 1210 nM (active).

Question: With `O=C(O)c1c(Cl)c(Cl)c(Cl)c(Cl)c1-c1c2cc(I)c(=O)c(I)c-2oc2c(I)c(O)c(I)cc12` as the compound, how does the Potency read?
Answer: The Potency was “inactive”.

Question: Which Potency does the source give for `CC(C)(C)OC(=O)N[C@H]1CCCCCC=C[C@@H]2C[C@@]2(C(=O)NS(=O)(=O)C2CC2)NC(=O)[C@@H]2C[C@@H](OC(=O)N3Cc4cccc(F)c4C3)CN2C1=O` here?
Answer: The Potency was 49400 nM (active).

Question: With `O=c1c(O)c(-c2ccc(O)cc2)oc2cc(O)cc(O)c12` as the compound, how does the Potency read?
Answer: Its Potency is “inactive”.

System: Zika virus NS2B-NS3 protease (unlinked complex)
Assay: Primary screen GU Rhodamine qHTS for Zika virus inhibitors: Unlinked NS2B-NS3 protease assay (AID 1347159); further: nearly all actives have a fitted effect of over 60% in size
Conditions: Recombinant ZIKV NS2B-NS3 protease, Rhodamine110 substrate fluorescence; series mostly up to 107 µM
In short: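 Percent inhibition came from the 15-min rise in Rhodamine110 fluorescence (1.5 microM substrate, ~15% conversion), normalized to no-inhibitor and no-enzyme wells and Hill-fitted. Unlinked protease, 25 nM, pH 8.0 Tris buffer; compounds up to 114 microM, 15-min preincubation.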

Question: Which Potency does the source give for `COc1ccc(Cc2ccc(NC(N)=O)cc2)cc1-c1cccc(Cl)c1` here?
Answer: Its Potency is “inactive”.

Question: Which Potency does the source give for `O=C(Nc1ccccc1-c1cn2c(CN3CCNCC3)csc2n1)c1cnc2ccccc2n1` here?
Answer: The Potency was “inactive”.

Question: For `Cc1cccc(Nc2nc(-c3ccncc3)cs2)c1`, which Potency is on record?
Answer: The Potency was “inactive”.

Question: Which Potency does the source give for `COc1ccc(C2CC(c3ccccc3)=NN2c2ccc(S(N)(=O)=O)cc2)cc1` (stereo unspecified) here?
Answer: The Potency was “inactive”.

Question: For `CC1(C)CCC(CN2CCN(c3ccc(C(=O)NS(=O)(=O)c4ccc(NCC5CCOCC5)c([N+](=O)[O-])c4)c(Oc4cnc5[nH]ccc5c4)c3)CC2)=C(c2ccc(Cl)cc2)C1`, which Potency is on record?
Answer: Its Potency is 2240 nM (active).

Question: Which Potency does the source give for `CN1CCN(CCOc2cc(OC3CCOCC3)c3c(Nc4c(Cl)ccc5c4OCO5)ncnc3c2)CC1` here?
Answer: The Potency was “inactive”.

Question: Which Potency does the source give for `CCN1CCC[C@H]1CNC(=O)c1cc(S(N)(=O)=O)ccc1OC` here?
Answer: The Potency was “inactive”.

Question: With `CC(C)n1nc(-c2ccc3oc(N)nc3c2)c2c(N)ncnc21` as the compound, how does the Potency read?
Answer: The Potency was “inactive”.

Question: With `COc1ccc2c(Oc3ccc(NC(=O)c4c(C)n(CC(C)(C)O)n(-c5ccccc5)c4=O)nc3)ccnc2c1` as the compound, how does the Potency read?
Answer: The Potency was “inactive”.

Question: Which Potency does the source give for `COCCOC(=O)C1=C(C)NC2=C(C(=O)CC(c3ccccc3OC)C2)C1c1cccc(O)c1` (stereo unspecified) here?
Answer: The Potency was “inactive”.

Question: With `COCCOc1nc(-c2ccc(Cl)c(Cl)c2)n(-c2ccc(NC(=O)CCl)cc2)n1` as the compound, how does the Potency read?
Answer: The Potency was “inactive”.

Question: For `COc1cc(N2CCC(N3CCN(C)CC3)CC2)ccc1Nc1ncc(Cl)c(Nc2ccccc2S(=O)(=O)C(C)C)n1`, which Potency is on record?
Answer: The Potency was “inactive”.

Question: Which Potency does the source give for `O=C(Nc1cccc(Br)c1)c1cccc(S(=O)(=O)N2CCCCCC2)c1` here?
Answer: Its Potency is “inactive”.

Question: Which Potency does the source give for `CCN(CC)CCNC(=O)c1ccc(N)cc1` here?
Answer: Its Potency is “inactive”.

Question: For `NC(=O)c1cnc(-c2ccc(C3(N)CCC3)cc2)c(-c2ccccc2)c1`, which Potency is on record?
Answer: Its Potency is “inactive”.

Question: For `COc1ccc(C2Sc3ccccc3N(CCN(C)C)C(=O)C2OC(C)=O)cc1` (stereo unspecified), which Potency is on record?
Answer: Its Potency is “inactive”.

Question: For `COc1cc2c(cc1OC)CN(CCc1ccc(NC(=O)c3cc(OC)c(OC)cc3NC(=O)c3cnc4ccccc4c3)cc1)CC2`, which Potency is on record?
Answer: Its Potency is “inactive”.

Question: With `CC(C)(C)NC(=O)Nc1cccc(Nc2ncc(F)c(NC(C)(C)CO)n2)c1` as the compound, how does the Potency read?
Answer: Its Potency is “inactive”.

Question: For `O=C(NCc1ccccc1)c1csc(Nc2ccncn2)n1`, which Potency is on record?
Answer: The Potency was “inactive”.

Question: For `CC(C)NCC(O)COc1cccc2[nH]ccc12` (stereo unspecified), which Potency is on record?
Answer: The Potency was “inactive”.

Question: For `NC(=O)c1cccc2[nH]c(-c3ccc([C@H]4CCCN4)cc3F)nc12`, which Potency is on record?
Answer: Its Potency is “inactive”.

Question: For `CC(=O)O[C@]1(C(C)=O)CC[C@H]2[C@@H]3C=C(Cl)C4=CC(=O)[C@@H]5C[C@@H]5[C@]4(C)[C@H]3CC[C@@]21C`, which Potency is on record?
Answer: Its Potency is “inactive”.

Question: Which Potency does the source give for `Clc1ccc(Cn2c(CN3CCCC3)nc3ccccc32)cc1` here?
Answer: Its Potency is “inactive”.

Question: Which Potency does the source give for `CNC(=O)c1ccc2cc(C3(O)CCn4cncc43)ccc2c1` (stereo unspecified) here?
Answer: Its Potency is “inactive”.

Question: With `O=C(O)c1cc(-c2ccccc2)nc2ccccc12` as the compound, how does the Potency read?
Answer: Its Potency is “inactive”.

Question: For `O=C(O)c1ccccc1C(=O)Nc1ccc(-c2ccccc2)cc1`, which Potency is on record?
Answer: Its Potency is “inactive”.

Question: Which Potency does the source give for `O=C(NC1CCOCC1)c1ccc(-c2cc(-c3cn[nH]c3-c3ccccn3)ccn2)cc1` here?
Answer: Its Potency is “inactive”.

From PubChem BioAssay (NCATS)
